Compound activity: PubChem BioAssay, National Center for Advancing Translational Sciences (NCATS)
Most compounds without a hit are left out; they make up all but 7.1% or so of the library.
IL-1B inflam inh: qHTS for Inhibitors of Inflammasome Signaling: IL-1-beta AlphaLISA Primary Screen; activity change, % at 57.5 µM; THP-1 LPS/ATP IL-1B secretion, AlphaLISA, 16 h; active compounds read low; 360,000 compounds, 4.7% hits; in the data active = activity change below about -50%; inconclusive = mostly about -30% to -49%; note: % is set by controls: 0 for no effect and ±100 for the full control effect
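Secreted IL-1B measured by AlphaLISA bead assay after 16 h compound exposure of THP-1 cells; compounds (final up to 57.5 uM) added 1 h before LPS (250 ng/mL) and ATP (1.25 mM) stimulation; lower signal means less secretion.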
PINK1 expr mod: A Quantitative High throughput Screen to Identify Chemical Modulators of PINK1 Expression; 410,000 compounds, 0.2% hits; Potency, µM (top dose mostly 76.6 µM), for the others: top-dose activation (PINK1 increase), hits mostly activators; PINK1 immunofluorescence, high-content cytometry, 24 h; active = well fitted activation curve with a large enough effect; inconclusive = small, poorly fitted or top-dose-only effect; cell line not stated here; note: potency is the fitted concentration of half-maximal effect; % of control where 0% means no effect; nearly all actives have a fitted effect of over 65% in size
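Decision-based qHTS: stable cells, 24 h exposure to five compound concentrations, CCCP as control. Fixed cells stained for PINK1 plus nuclear, mitochondrial and cell markers, cytometer read.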
MCF10A rereplic: A quantitative high throughput screen for small molecules that induce DNA re-replication in MCF 10a normal breast cells | MCF 10A DNA re-replication, Hoechst nuclear intensity, 48 h | Potency, µM (series often up to 46.1 µM), for inactives: at the top dose activity, positive = re-replication, actives largely listed as activators | 350,000 compounds, 2.9% hits; note: potency is the fitted concentration of half-maximal effect; % of control where 0% means no effect; nearly all actives have a fitted effect of over 50% in size
SW480 rereplic: A quantitative high throughput screen for small molecules that induce DNA re-replication in SW480 colon adenocarcinoma cells; SW480 DNA re-replication, Hoechst DNA content imaging, 48 h; Potency, µM (top dose mostly 46.1 µM), for the others: at the highest dose re-replication activation, hits mostly activators; 340,000 compounds, 1.8% hits; note: potency is the fitted concentration of half-maximal effect; % of control where 0% means no effect; nearly all actives have a fitted effect of over 55% in size
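Hoechst fluorescence of nuclei (405 nm excitation, 500-530 nm emission) measured by plate-scanning imager after 48 hr compound exposure at 37 C; re-replication scored as increased number of nuclei with elevated intensity.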
ATXN viability: Viability Counterscreen for Primary qHTS for Inhibitors of ATXN expression | S2 cells (HEK-293 line with an ATXN2-luciferase reporter) viability, CellTiter-Fluor protease fluorescence, 24 h | Potency, µM (series often up to 56.7 µM), most hits filed as cytotoxic | 400,000 compounds, 0.49% hits | AID 651635, 2014; note: potency is the fitted concentration of half-maximal effect; nearly all actives have a fitted effect of over 40% in size
ATXN2 expr inh: Primary qHTS for Inhibitors of ATXN expression; HEK-293 ATXN2-luciferase reporter, luminescence, 24 h; Potency, µM (top dose mostly 57 µM), for inactives: top-dose activity change, negative = inhibition, actives largely listed as inhibitors; 360,000 compounds, 0.72% hits; note: potency is the fitted concentration of half-maximal effect; % is set by controls: 0 for no effect and ±100 for the full control effect; nearly all actives have a fitted effect of over 55% in size
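ATXN2-luciferase reporter cells (luciferase flanked by upstream and downstream ATXN2 gene portions) were treated 24 h at 37 °C with compounds at up to 57 uM. SteadyGlo luminescence gave expression; GF-AFC fluorescence gave viability.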
Numbers without * were called inactive; [ ] = dose if it differs, or a comment. Unless noted, calls come from the whole dose curve; as a rule, active = well fitted curve in the direction sought with a large enough effect; inconclusive = small, poorly fitted or top-dose-only effect, or another doubt; inactive = no such curve, though single readings can be large; an effect the other way counts as inactive or inconclusive.

What do the screens show for `O=C(N/N=C/c1cc(Cl)ccc1O)c1ccncc1`?
IL-1B inflam inh: 217; PINK1 expr mod: 1%; MCF10A rereplic: inconclusive; SW480 rereplic: 0.65µM*; ATXN viability: inactive; ATXN2 expr inh: inconclusive

Results for Cc1ccc2nc(-c3ccncc3)cc(C(=O)N3CCOCC3)c2c1 ?
IL-1B inflam inh: 28; PINK1 expr mod: -1%; MCF10A rereplic: 1%; SW480 rereplic: -10%; ATXN viability: inactive; ATXN2 expr inh: 11%

How did Cc1ccc(S(=O)(=O)N(C(=O)c2ccco2)c2cc3sc(=O)oc3c3ccccc23)cc1 do in these assays?
IL-1B inflam inh: 6; PINK1 expr mod: -1%; MCF10A rereplic: inconclusive; SW480 rereplic: 3%; ATXN viability: inconclusive; ATXN2 expr inh: -36%

What do the screens show for `CCOc1ccc(NC(=O)C[n+]2ccc(N(C)C)cc2)cc1`?
IL-1B inflam inh: 12; PINK1 expr mod: 3%; MCF10A rereplic: -8%; SW480 rereplic: -1%; ATXN viability: inactive; ATXN2 expr inh: -1%

Results for Cc1ccc(NC(=O)c2oc3ccc(S(=O)(=O)N4CCCCCC4)cc3c2C)c(C)c1 ?
PINK1 expr mod: 1%; ATXN viability: inactive; ATXN2 expr inh: -11%

What do the screens show for `COc1ccc(NC(=O)C2Cc3c(-c4cccc(F)c4)ccnc3O2)cc1` (configuration not stated)?
IL-1B inflam inh: -10; PINK1 expr mod: 8%; ATXN viability: inactive; ATXN2 expr inh: -19%

What do the screens show for `COc1ccc(CN(C)C(=O)COC(=O)c2cnc(Cl)c(Cl)c2)cc1`?
IL-1B inflam inh: -99*; PINK1 expr mod: 5%; MCF10A rereplic: 0%; SW480 rereplic: -7%; ATXN viability: inactive; ATXN2 expr inh: 8%

How did COc1ccc(C2CC(c3ccccc3Br)=NN2c2ccc(S(N)(=O)=O)cc2)cc1 (configuration not stated) do in these assays?
IL-1B inflam inh: -24; PINK1 expr mod: 4%; MCF10A rereplic: inconclusive; SW480 rereplic: 3.7µM*; ATXN viability: inactive; ATXN2 expr inh: inconclusive

How did Cc1ccc2[nH]cc(CCNC(=O)c3cccs3)c2c1 do in these assays?
IL-1B inflam inh: -75*; PINK1 expr mod: 1%; MCF10A rereplic: inconclusive; SW480 rereplic: 4%; ATXN viability: inactive; ATXN2 expr inh: -8%

Results for CCC(C)c1ccccc1OCCCNC1CCCC1 (configuration not stated) ?
IL-1B inflam inh: -70*; PINK1 expr mod: inconclusive; MCF10A rereplic: 0%; SW480 rereplic: 20%; ATXN viability: inactive

What do the screens show for `Clc1ccc(Nc2nnc(Cc3ccncc3)c3ccccc23)cc1`?
MCF10A rereplic: 0%; SW480 rereplic: 8%; ATXN viability: inactive; ATXN2 expr inh: inconclusive

How did CN(Cc1ccc(C(C)(C)C)cc1)C(=O)C1CCN(C(=O)Nc2ccccc2)CC1 do in these assays?
IL-1B inflam inh: -60*; PINK1 expr mod: 1%; MCF10A rereplic: 31%; SW480 rereplic: -274%; ATXN viability: inactive; ATXN2 expr inh: -30%

Results for CC(C)CNC(=O)Nc1cc(C(=O)NCc2ccc(C(C)C)cc2)ccc1N1CCCC1 ?
PINK1 expr mod: 1%; ATXN viability: inconclusive; ATXN2 expr inh: -9%

What do the screens show for `COc1ccc(C=C2C(=O)c3ccccc3C2=O)cc1O`?
IL-1B inflam inh: 5; PINK1 expr mod: 2%; MCF10A rereplic: 2%; SW480 rereplic: -21%; ATXN viability: inactive; ATXN2 expr inh: 1%

How did CCOC(=O)c1sc(NNC(=O)c2ccc(F)cc2)nc1C do in these assays?
IL-1B inflam inh: 58; PINK1 expr mod: 1%; MCF10A rereplic: 8%; SW480 rereplic: inconclusive; ATXN viability: inactive; ATXN2 expr inh: -17%

How did O=C(Oc1ccccc1C(=O)Nc1ccccc1)c1ccccc1Br do in these assays?
IL-1B inflam inh: inconclusive; PINK1 expr mod: 2%; MCF10A rereplic: 5.2µM*; SW480 rereplic: 15µM*; ATXN viability: inactive; ATXN2 expr inh: 86%

What do the screens show for `COc1ccccc1Nc1nc(-c2ccccc2)nc2ccccc12`?
IL-1B inflam inh: -9; PINK1 expr mod: 2%; MCF10A rereplic: 5%; SW480 rereplic: 0.58µM*; ATXN viability: inactive

How did CCOCCCNC(=O)CN1C(=O)/C(=C/c2ccccc2C)Sc2ccccc21 do in these assays?
IL-1B inflam inh: 4; PINK1 expr mod: 2%; MCF10A rereplic: -2%; SW480 rereplic: inconclusive; ATXN viability: inactive; ATXN2 expr inh: 2%

How did COc1cc(=O)n2c(c1C(=O)N(C)Cc1nonc1C)CCN(Cc1ccsc1)CC2 do in these assays?
PINK1 expr mod: 0%; ATXN viability: inactive

What do the screens show for `CC(=O)NCCNC(=O)CCCn1c(=O)[nH]c2ccsc2c1=O`?
PINK1 expr mod: 1%; ATXN viability: inactive; ATXN2 expr inh: 3%

Results for COc1ccc(C2=NC3(CCCCCC3)N(CC(=O)Nc3cccc(Cl)c3)C2=O)cc1 ?
PINK1 expr mod: 4%

What do the screens show for `COc1ccc2cc3cc(C(=O)NCc4ccc(C)cc4)oc3nc2c1`?
PINK1 expr mod: 7%; ATXN viability: inactive; ATXN2 expr inh: -1%

What do the screens show for `CCc1c(C2(O)CCCCC2)[nH]c2ccc(C(F)(F)F)cc12`?
IL-1B inflam inh: -52*; PINK1 expr mod: inconclusive; MCF10A rereplic: inconclusive; SW480 rereplic: -1%; ATXN2 expr inh: -63%

Results for OCCOc1cccc(CN2CCC(CO)(CCOc3ccccc3)CC2)c1 ?
IL-1B inflam inh: -9; PINK1 expr mod: 1%; MCF10A rereplic: 3%; SW480 rereplic: 18µM*; ATXN viability: inactive

What do the screens show for `CCN(CC)c1ccc(/C=C(\C#N)C(=O)c2ccc(Br)cc2)cc1`?
IL-1B inflam inh: inconclusive; PINK1 expr mod: inconclusive; MCF10A rereplic: 13µM*; SW480 rereplic: inconclusive; ATXN viability: inactive; ATXN2 expr inh: -13%

Results for Cc1cccnc1C(NC(=O)C1CCN(CCOc2ccc(F)cc2)CC1)c1ccc(Cl)cc1 (configuration not stated) ?
IL-1B inflam inh: -69*; PINK1 expr mod: 0%; ATXN viability: inconclusive; ATXN2 expr inh: 0%
